Most compounds without a hit are left out; they make up all but 0.99% or so of the library.
WRN inhibitor = blocks human WRN helicase | Potency, µM (top dose mostly 114 µM), usual class: inhibitors | 360,000 compounds, 0.46% hits | Q14191 | WRN helicase unwinding, fluorescent forked duplex, kinetic; also: nearly all actives have a fitted effect of over 55% in size
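WRN at 20 nM final was preincubated with compound for 15 min at room temperature; reaction started with 100 nM forked duplex oligonucleotide carrying fluorophore and quencher plus 2 mM ATP (final). Unwinding followed kinetically by red fluorescence (ex 525/em 598 nm).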
RECQ1 helicase = blocks DNA unwinding by human RECQ1; P46063; RECQ1 DNA unwinding, red fluorescence kinetic read; Potency, µM (doses to about 57.3 µM), actives largely listed as inhibitors; 240,000 compounds, 0.54% hits; also: nearly all actives have a fitted effect of over 30% in size
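50 nM RECQ1T1 preincubated 15 min with compound in Tris pH 8.0 buffer with MgCl2, DTT, Tween-20 and 2.5 ug/ml poly(dI-dC); started with 200 nM TAMRA/BHQ-2 forked duplex and 2 mM ATP. Unwinding read as fluorescence (525/598 nm), two reads 2 h apart.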
BLM helicase inh = blocks DNA unwinding by human BLM helicase; P54132; recombinant BLM DNA unwinding, fluorescence dequenching; Potency, µM (highest dose often 56.1 µM), usual class: inhibitors; 350,000 compounds, 0.2% hits; AID 2528; also: nearly all actives have a fitted effect of over 35% in size
L3MBTL1 inh = L3MBTL1 (human) inhibition; Q9Y468; AlphaScreen L3MBTL1–H3K9me1 peptide binding; Potency, µM (titrated, usually from 57.1 µM), hits mostly inhibitors; 230,000 compounds, 0.66% hits; AID 485360; also: nearly all actives have a fitted effect of over 60% in size
Target sequence (Q9Y468 whole entry, looked up): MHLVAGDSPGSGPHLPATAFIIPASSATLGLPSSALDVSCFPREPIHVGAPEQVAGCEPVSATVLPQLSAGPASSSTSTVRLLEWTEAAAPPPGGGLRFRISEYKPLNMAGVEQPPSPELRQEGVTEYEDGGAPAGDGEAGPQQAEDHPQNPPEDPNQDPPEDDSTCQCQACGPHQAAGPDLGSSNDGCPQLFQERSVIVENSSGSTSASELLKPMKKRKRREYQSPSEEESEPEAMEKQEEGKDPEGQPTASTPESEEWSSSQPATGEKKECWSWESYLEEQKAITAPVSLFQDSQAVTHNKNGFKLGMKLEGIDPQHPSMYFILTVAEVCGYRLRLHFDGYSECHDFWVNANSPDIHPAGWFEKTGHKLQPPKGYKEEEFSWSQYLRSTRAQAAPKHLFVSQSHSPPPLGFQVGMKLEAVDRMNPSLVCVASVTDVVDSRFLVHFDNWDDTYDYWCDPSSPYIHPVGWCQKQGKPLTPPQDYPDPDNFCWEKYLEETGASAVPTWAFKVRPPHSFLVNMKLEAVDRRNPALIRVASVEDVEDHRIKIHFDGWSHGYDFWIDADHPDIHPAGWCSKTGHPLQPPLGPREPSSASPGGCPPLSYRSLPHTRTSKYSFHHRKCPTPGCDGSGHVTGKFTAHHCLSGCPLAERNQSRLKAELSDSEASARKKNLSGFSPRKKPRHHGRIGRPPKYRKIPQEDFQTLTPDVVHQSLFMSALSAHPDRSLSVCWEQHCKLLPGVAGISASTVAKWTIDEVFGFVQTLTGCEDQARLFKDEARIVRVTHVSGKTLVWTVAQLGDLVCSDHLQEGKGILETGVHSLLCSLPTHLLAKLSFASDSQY
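First, the protein-peptide complex forms for 30 min at room temperature (L3MBTL1 50 nM, biotinylated H3K9me1 peptide 75 nM). Next, compounds are pin-transferred and incubated 30 min. Finally, AlphaScreen beads are added and read after 30 min.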
FEN1 inhibitor = human FEN1 inhibition. Recombinant FEN1 flap cleavage, fluorescence, 15 min. Potency, µM (doses to about 114 µM), usual class: inhibitors. 390,000 compounds, 0.35% hits; also: nearly all actives have a fitted effect of over 65% in size
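FEN1 at 10 nM, compound pretreatment for 15 min (room temperature), 50 nM final substrate to initiate; endpoint reads at 0 and 15 min; DMSO-only plates used as vehicle background.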
Numbers stand for hits; - = inactive; ? = inconclusive; . = not tested or not shown; ! = not confirmed by another sample; [ ] = remark or other dose. Calls follow the shape of the dose curve; as a rule, active = well fitted curve in the direction sought with a large enough effect; inconclusive = small, poorly fitted or top-dose-only effect, or another doubt; inactive = no such curve, though single readings can be large; an effect the other way counts as inactive or inconclusive.

SMILES | WRN inhibitor | RECQ1 helicase | BLM helicase inh | L3MBTL1 inh | FEN1 inhibitor
O=C(c1cc(-c2ccco2)nn1-c1cccc(Cl)c1)N1CCCCC1 | 56µM | ? | - | - | -
O=C1CCCC(O)=C1N=Nc1c(Cl)cc(C(F)(F)F)cc1Cl | 79µM | 13µM | - | - | -
c1ccc2c3c(cc(N4CCOCC4)c2c1)OC1(N2CCOCC2)CCCCC1O3 (centres undefined) | - | - | - | 28µM | -
O=C(O)c1ccc(-c2nc(-c3ccc(Cl)c(Cl)c3)cs2)cc1 | - | - | - | . | -
CCNC(=O)C1(C)CCN(C(=O)c2ccc(OC)cc2)C1 (centres undefined) | - | . | . | . | .
CN1CCN(c2cc(-c3cc(O)c4ncccc4c3)ccn2)CC1 | . | . | . | 28.2µM | ?
N=c1c(C(=O)NCc2ccccc2)cc2c(=O)n3ccccc3nc2n1CCCN1CCOCC1 | - | - | - | - | -
O=C(c1ccc(-n2cccn2)cc1)N1CCc2c([nH]c3ccccc23)C1c1ccccn1 (centres undefined) | - | - | 13µM | - | -
Cc1ccc(S(=O)(=O)N2[C@@H](c3ccc(C(C)(C)C)cc3)C(C(=O)O)=CC[C@H]2c2ccc(C(C)C)cc2)cc1 | 56µM | . | . | - | ?
COCc1cc(C)nc2sc3c(c12)NC(c1ccc(O)cc1)N(c1ccc(OC)cc1)C3=O (centres undefined) | . | . | - | . | -
Nn1c(SCc2c(F)cccc2F)nnc1-c1ccccn1 | - | - | - | 20µM | -
C#CCOCCOCCOCCNc1nc(N2CCN(C(=O)CCCCCCCCCCNC(=O)Cn3cc(CCCCCN)nn3)CC2)nc(N2CCN(C(=O)CCCCCCCCCCNC(=O)[C@H]([C@@H](C)CC)n3cc(CCCCN=C(N)N)nn3)CC2)n1 | 31.6µM | . | . | - | 20µM
C#CCOCCOCCOCCNc1nc(N2CCN(C(=O)CCCCCCCCCCNC(=O)[C@H](CO)n3cc(CCCSC)nn3)CC2)nc(N2CCN(C(=O)CCCCCCCCCCNC(=O)[C@H](CCCN=C(N)N)n3cc(C[C@@H](C)CC)nn3)CC2)n1 | ? | . | . | - | 22µM
CCC1=NN2C(=N)/C(=C\c3cccn3-c3ccc(Cl)cc3)C(=O)N=C2S1 | - | - | - | . | -
COc1ccc(-c2c(-c3ccc(OCC(=O)NN)cc3O)n[nH]c2C)cc1OC | - | . | - | . | -
Cc1nc2c(=O)[nH]c(=S)n(C)c2nc1C | 56.2µM | - | - | - | ?
O=c1[nH]sc2ccccc12 | 31.6µM | - | - | - | ?
O=C(O)c1cccc(NC(=O)c2cccc(S(=O)(=O)Nc3cccc(C(=O)O)c3)c2)c1 | . | . | - | . | -
CCOC(=O)C1CCN(c2nc(N)c3c(N)nc(SCC(=O)O)cc3c2C#N)CC1 | 44.7µM | ? | 25.1µM | 25.1µM | 44.7µM
CCCCCC(=O)Nc1cc(S(=O)(=O)O)cc2cc(S(=O)(=O)O)cc(O)c12 | 6.31µM | . | . | . | 10µM
COc1cc2c(cc1OC)C(COc1ccc(F)cc1)N(C(=O)c1ccco1)CC2 (centres undefined) | - | - | - | - | -
CC(=O)c1c(C)oc2ccc(NS(=O)(=O)c3ccc(C)cc3)cc12 | - | . | - | . | -
COc1ccc(N2CCN(CC(=O)NC(=O)NCc3ccco3)CC2)cc1 | - | - | - | - | -
Cc1cc(C)c(C)c(S(=O)(=O)ON2C(=O)c3ccccc3C2=O)c1C | ? | - | - | - | -
Cc1cc(/C=N/n2c(COc3ccccc3)nc3ccccc3c2=O)c(O)c([N+](=O)[O-])c1 | ? | - | - | 5.62µM | ?
SMILES | WRN inhibitor | RECQ1 helicase | BLM helicase inh | L3MBTL1 inh | FEN1 inhibitor
O=C(Cn1cnc2c(nnn2-c2ccccc2)c1=O)N1CCOCC1 | - | - | - | - | -
O=C1NC(=S)NC1=Cc1ccco1 | - | . | . | . | 44.7µM
Cc1nnsc1C(=O)N/N=C/c1ccccc1 | - | - | - | - | -
O=C(/C=C\c1ccco1)NC(=S)Nc1ccccc1O | ? | - | - | - | -
O=C(O)c1ccc2c(=O)n3cc(C(=O)c4ccccc4O)cc(Cl)c3nc2c1 | - | - | - | . | 35.5µM
COc1ccc2nc(NC(=O)C3CCCN(S(=O)(=O)c4cccc5nonc45)C3)sc2c1 (centres undefined) | - | - | - | - | -
O=C(NNC(=O)c1ccccc1Cl)c1ccc2c(=O)n3c(nc2c1)CCC3 | - | . | . | - | -
CN(C)c1ccc(C(I)C(I)c2ccnc3ccccc23)cc1 (centres undefined) | . | . | . | . | 79.4µM
C[N+](C)(C)CC(=O)N/N=C/c1c2ccccc2cc2ccccc12 | -[11.6 µM] | . | - | . | 50.1µM
COC(=O)c1sc2nc(-c3ccco3)ccc2c1N | - | - | - | - | -
CC1(COc2ccc(C[C@H]3SC(=O)NC3=O)cc2)CCCCC1 | . | - | - | . | .
O=C1CCCC(O)=C1N=Nc1ccc2c(c1)OCO2 | - | - | - | - | -
COc1[nH]c(/N=C/c2ccccc2)c(C#N)c1C#N | - | - | - | - | 50µM!
CCCCCn1c(N)c(-c2nc3ccccc3o2)c2c([N+](=O)[O-])nn(C)c(=O)c21 | - | - | 15.8µM | - | -
O=C(NC1CCCCCCC1)C1CCN(S(=O)(=O)N2CCCC2)CC1 | - | - | - | - | -
O=C(O)c1cc(-c2ccc(/C=c3\sc4nc5ccc(Br)cc5n4c3=O)o2)ccc1Cl | . | . | - | 28.2µM | .
COc1ccc2c(c1)c(=O)oc1cc(OCC(=O)N3CCC(C)CC3)ccc12 | ? | 40µM | - | ? | ?
N#Cc1c(-c2cccs2)nc(SCc2ccc(Cl)cc2)[nH]c1=O | ? | - | 28.2µM | ? | -
CCC1=C2CC[C@H]3C(=O)N(c4ccccc4)C(=O)[C@H]3[C@H]2[C@@]2(Cc3ccccc3)C(=NCC3CC3)OC(=O)N2C1=O | . | - | - | . | .
O=C(NCCc1ccccc1)c1ccc2nc(-c3ccco3)c(-c3ccco3)nc2c1 | ? | ? | 7.08µM | . | -
O=C(OC1Cc2c(O)cc(O)cc2OC1c1cc(O)c(O)c(O)c1-c1c(C2Oc3cc(O)cc(O)c3CC2OC(=O)c2cc(O)c(O)c(O)c2)cc(O)c(O)c1O)c1cc(O)c(O)c(O)c1 (centres undefined) | . | 4.47µM | 7.94µM | . | .
Cc1ccc(C(=O)Nc2ccccc2C(=O)NC(Cc2ccccc2)C(=O)O)cc1 (centres undefined) | - | - | - | - | -
COc1cc(/C=N/N2C(C)CCCC2C)cc(Br)c1O (centres undefined) | - | - | - | - | -
CC(C)NC(=S)N1CCCN(c2ncccc2[N+](=O)[O-])CC1 | - | . | - | . | -
CCOc1ccc(NC(=O)CN(C)C(=O)c2cc(-c3ccco3)nc3ccccc23)cc1OCC | - | . | . | . | -
COc1cc(-c2cnc3c(NC=O)cc(-c4cccc(C(=O)NCCN(C)C)c4)cn23)cc(OC)c1OC | 20µM | . | . | . | .
O=c1c(-c2cc(O)c(O)c(O)c2)coc2cc(O)c(O)c(O)c12 | . | 1.26µM | 11.2µM | . | .
